# Laboratory results as given in PubChem BioAssay AID1053117 (Broad Institute, 2014).
# Entries with a potency or affinity are not part of this list. Calls of active or inactive are those of the source.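 Rule for the calls: active = compounds lowering cell ATP signal with a fitted half-effect dose at most twice the top valid dose; inconclusive = flat curve with 30 to 70% signal loss, or bad fit; inactive = wrong direction, flat within 30%, or weaker than limit.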
# Test: viability loss in HEK293 kidney cells – cell-based, cherry-picks, set 5, cytotoxicity control, dose response (AID 1053117);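 note: more negative means greater loss of ATP signal and more cytotoxicity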
# Conditions: HEK293T viability, CellTiter-Glo ATP luminescence, 72 h; series mostly up to 26 µM
row,SMILES,outcome
1,COc1ccc([N+](=O)[O-])cc1NS(=O)(=O)c1ccc(C(=O)N2CCCC2)cc1,inactive
2,Cc1ccn2cc(-c3ccc(NC(=O)c4ccco4)cc3)nc2c1,inactive
3,CN1c2ccc(-c3ccccc3)cc2[C@@H]2[C@@H](CCN2C(=O)CN2CCOCC2)[C@H]1CO,inactive
4,CCN1CCN(C(c2ccccc2)c2nnnn2Cc2ccccc2)CC1 (stereo not drawn),inactive
5,CO[C@H]1CN(C)C(=O)c2cc(NC(C)=O)ccc2OC[C@@H](C)N(C(=O)CN2CCOCC2)C[C@H]1C,inactive
6,C[C@H]1CN([C@@H](C)CO)C(=O)c2cc(-c3ccccc3)cnc2O[C@H]1CN(C)Cc1ccccc1,inactive
7,C[C@@H]1CN([C@H](C)CO)C(=O)c2cc(NC(=O)C3CCCCC3)ccc2O[C@@H]1CN(C)Cc1ccc(-c2ccccc2)cc1,inactive
8,CCN(Cc1ccncc1)C(=O)c1ccc2c(c1)S(=O)(=O)c1ccccc1C2=O,inactive
9,O=C(NCCS(=O)(=O)N1CCN(c2ccc(F)cc2)CC1)c1ccc(Br)o1,inactive
10,O=C(CCC(=O)c1cccs1)NCc1cccnc1,inactive
11,CC(C)Cc1nnc(NC(=O)CSc2nc(N)cc(=O)[nH]2)s1,inactive
12,Cc1ccc(-c2nc3ncccc3o2)cc1NC(=O)c1ccco1,inactive
13,COC(=O)C[C@@H]1CC[C@@H]2[C@H](COc3ccc(NC(=O)Cc4cccs4)cc3C(=O)N2C)O1,inactive
14,COc1ccc(C)cc1N(CC(=O)Nc1cccc(N(C)S(C)(=O)=O)c1)S(C)(=O)=O,inactive
15,CCOc1ccccc1NC(=O)c1c(NC(=O)CCC(=O)O)sc2c1CCCCC2,inactive
16,C[C@H](CO)N1C[C@H](C)[C@H](CN(C)Cc2ccccc2)Oc2ncc(-c3ccccc3)cc2C1=O,inactive
17,O=C(c1cccnc1)N1C[C@@H]2[C@H](c3ccccc31)[C@H](CO)N2CC1CCCC1,inactive

row,SMILES,outcome
1,CN1c2ccc(-c3ccccc3)cc2[C@@H]2[C@@H](CCN2C(=O)CN2CCOCC2)[C@@H]1CO,inactive
2,COc1cccc(-c2ccc3c(c2)[C@@H]2[C@@H](CCN2S(=O)(=O)c2cccc(OC)c2)[C@@H](CO)N3)c1,inactive
3,CC(C)(C)[S@@](=O)N1Cc2cc(C(=O)NCc3ccccc3F)nc(-c3cccc(-c4cncnc4)c3)c2[C@H]1CCO,inactive
4,Fc1cnc(N2CCN(c3ccccc3)CC2)nc1N1CCN(c2ccccc2)CC1,inactive
5,Cn1cnc(S(=O)(=O)N2CCN(c3ccccc3)CC2)c1,inactive
6,COCC(=O)Nc1ccc2c(c1)C(=O)N(C)[C@H]1CC[C@H](CC(=O)NCc3ccccc3Cl)O[C@H]1CO2,inactive
7,COc1ccc(-c2oc3ncnc(NCCCN4CCOCC4)c3c2-c2ccc(OC)cc2)cc1,inactive
8,COc1ncccc1C(=O)NC1CCCc2c1cnn2-c1ccc(C)c(C)c1 (stereo not drawn),inactive
9,COc1ccc(CCNC(=O)C2CCN(Cc3nc(-c4ccccc4F)oc3C)CC2)cc1OC,inactive
10,CC(C)NC(=O)N(C)C[C@H]1Oc2ccc(NC(=O)CCN3CCOCC3)cc2C(=O)N([C@H](C)CO)C[C@@H]1C,inactive
11,Cc1ccc(C(O)c2ncc(-c3cccc4ccccc34)[nH]2)cc1F (stereo not drawn),inactive
12,C[C@H]1CN([C@@H](C)CO)C(=O)c2cccc(NC(=O)Nc3ccc(C(F)(F)F)cc3)c2O[C@H]1CN(C)C(=O)Nc1cccc2ccccc12,inactive
13,O=C(NCc1ccccc1)c1ccc(-c2cn[nH]c2)c2ccoc12,inactive
14,COc1cccc(S(=O)(=O)N2CC[C@@H]3[C@H]2c2cc(-c4ccc(C#N)cc4)ccc2N[C@@H]3CO)c1,inactive
15,CN(C)C(=O)c1ccc(-c2ccc3c(c2)[C@H]2[C@H](CCN2C(=O)c2ccc(F)cc2)[C@H](CO)N3C)cc1,inactive
16,CCCCOc1ccc(C(C)NC(=O)C2CCCN(S(=O)(=O)CCC)C2)cc1 (stereo not drawn),inactive
